These results are taken from PubChem BioAssay (NCI).

This is part of a sample that, as a whole, favours compounds with a hit. Of some 83,000 tested, about 20% had one in any assay.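 Treatment: one concentration, 48 hours, 96-well format. Scoring: percent growth, with anything below 10 considered active.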 Unmarked numbers belong to inactive results. Active and inactive are the calls of the source.

Common to all, as to test: NCI-60 one-dose screen, 48 h (100 = growth as untreated, 0 = no growth, -100 = all killed)
Conditions in all cases: 10 µM unless noted

Assay [1] deals with DU-145 prostate.
In assay [2] the test system is K-562 leukemia.
Assay [3] deals with MALME-3M melanoma.
In assay [4] the test system is MDA-MB-231 breast.
Assay [5] relates to RXF 393 renal.
For assay [6], the system named is SF-268 CNS.
Assay [7] relates to SF-295 CNS.
Assay [8] has as its system SF-539 CNS.
The subject of assay [9] is UACC-257 melanoma.
Assay [10] relates to M14 melanoma.
Assay [11] deals with HCT-15 colon.
The subject of assay [12] is HT29 colon.
The test system of assay [13] is SNB-75 CNS.
In assay [14] the test system is SNB-19 CNS.
The subject of assay [15] is U251 CNS.
The test system of assay [16] is PC-3 prostate.
Assay [17] relates to SK-MEL-5 melanoma.
In assay [18] the test system is UACC-62 melanoma.
Assay [19] concerns LOX IMVI melanoma.
For assay [20], the system named is SK-MEL-28 melanoma.

With `COC(=O)c1c2c(c(C)[n+]([O-])c1C)C(=O)C=C(NCc1ccc(F)cc1)C2=O`, the growth was -90.6% (active) in [1]; 1.64% (active) in assay [2]; -97.8% (active) in assay [3]; -29.3% (active) in assay [4]; -22.2% (active) in assay [5]; -1.99% (active) in [6]. In addition, the growth in assay [7] was -80% (active); in assay [8] it was -91.2% (active); in assay [9], -87.2% (active); in assay [10], -69.3% (active); in assay [11], -60.5% (active); in [12] it was 2.67% (active). For the same molecule, the growth in assay [13] is -92% (active); in [14], -66.5% (active); in assay [15], -23.1% (active); in assay [16], 2.62% (active); in assay [17] it was -96.8% (active); in [18] it was -81.7% (active). Moreover, the growth in [19] is -47.1% (active); in [20], 6.43% (active).
Turning to `Cc1nc(-c2ccccc2)cc2c(O)c(C(=O)N/N=C/Cc3ccccc3)[nH]c(=O)c12`, the growth in [1] is 113%; in [2], 76.6%; in assay [3] it was 116%; in [4], 113%; in [5] it was 127%; in assay [6] it was 103%. The growth in [7] is 117%; in assay [8], 103%; in assay [9], 94.5%; in [10], 106%; in assay [11], 106%; in assay [12], 93.8%. For the same molecule, the growth in [13] is 90.7%; in [14] it was 110%; in assay [15] it was 98.8%; in assay [16], 90%; in assay [17], 107%; in assay [18] it was 109%. Further, the growth in [19] is 95.7%; in assay [20], 115%.
In the case of `O=[N+]([O-])c1ccc2nc(N/N=C/c3ccc(O)cc3)sc2c1`, the growth in [1] was 60.1%; in assay [2], 31.6%; in assay [3] it was 65%; in assay [4] it was 82.9%; in assay [5] it was 103%; in assay [6], 64.1%. The growth in assay [7] is 86.7%; in [8], 49.5%; in assay [9], 66.6%; in [10], 83%; in assay [11] it was 53.4%; in [12], 78%. Besides, the growth is 73.7% in assay [13]; 77.9% in [14]; 45.9% in assay [15]; 38.4% in [16]; 58.1% in assay [17]; 81.7% in [18]. The growth is 49.7% in [19] and 89% in assay [20].
As to `Cc1ccccc1-n1nnc(C(=O)Nc2ccc(-c3ccccc3)cn2)c1C`, the growth in [1] is 54.3% [50 µM]; in assay [2], 26.5% [50 µM]; in assay [3] it was 39.6% [50 µM]; in assay [4], 63.1% [50 µM]; in [5] it was 74.7% [50 µM]; in assay [6], 68.7% [50 µM]. Moreover, the growth is 38.9% [50 µM] in [7]; 72.3% [50 µM] in assay [8]; 25.5% [50 µM] in [9]; 41.8% [50 µM] in [10]; 39.8% [50 µM] in assay [11]; 28.1% [50 µM] in assay [12]. For the same molecule, the growth is 83.6% [50 µM] in assay [13]; 62.6% [50 µM] in assay [14]; 64.9% [50 µM] in assay [15]; 40.5% [50 µM] in [16]; -41.8% [50 µM] (active) in [17]; 45.6% [50 µM] in [18]. Moreover, the growth in assay [19] is 48.1% [50 µM]; in assay [20], 56.8% [50 µM].
For `COc1cc2oc(-c3ccc(O)cc3)cc(=O)c2c(O)c1I`, the growth in assay [1] is 104%; in assay [2] it was 92.6%; in assay [3], 115%; in assay [4] it was 99%; in assay [5] it was 138%; in assay [6], 105%. For the same molecule, the growth is 97% in [7]; 100% in assay [8]; 96.6% in assay [9]; 110% in assay [10]; 100% in assay [11]; 107% in assay [12]. Besides, the growth in assay [13] is 99%; in [14], 95.9%; in [15] it was 97%; in assay [16], 97.5%; in assay [17], 101%; in [18], 102%. The growth is 107% in assay [19] and 108% in assay [20].
On to `Fc1c[c-]c(-c2ccccn2)c(F)c1.Fc1c[c-]c(-c2ccccn2)c(F)c1.[Cl][Pt+].[Cl][Pt+].c1ccc([PH+](C[PH+](c2ccccc2)c2ccccc2)c2ccccc2)cc1`, for which the growth in [1] was 22.8%; in assay [2], 10.2%; in assay [3], -41.2% (active); in [4], -15.4% (active); in assay [5] it was 34%; in [6], 21.9%. The growth is 17.3% in assay [7]; 29.5% in [8]; -0.265% (active) in [9]; 22.7% in assay [10]; 90.8% in assay [11]; 7.78% (active) in [12]. The growth in assay [13] was 20.1%; in assay [14], 17.8%; in [15], 15%; in assay [16], 14.9%; in assay [17], -70.8% (active); in assay [18], 3.59% (active). The figures for the growth in assay [19] and in assay [20] were 20.5% and 16.1%, respectively.
`C[C@]1(CO)C[C@@H](O)C[C@]2(C)[C@@H]1CC[C@@]13C[C@@H]4[C@@H](C[C@H]12)[C@]4(C)C3`: the growth in assay [1] is 111%; in assay [2], 101%; in [3] it was 94.4%; in [4], 98%; in [5], 119%; in assay [6], 100%. For the same molecule, the growth in assay [7] was 104%; in [8], 99.4%; in assay [9], 106%; in [10], 94.8%; in [11] it was 103%; in assay [12], 105%. Besides, the growth in [13] was 88.9%; in assay [14], 95.7%; in assay [15], 104%; in assay [16] it was 99%; in [17], 99%; in assay [18] it was 94.1%. Moreover, the growth in assay [19] was 107%; in assay [20] it was 103%.
With `Cc1ccccc1-n1nnc(C(=O)Nc2nc(-c3ccccc3)c(-c3ccccc3)s2)c1C`, the growth is 87.6% [50 µM] in assay [1]; 53.5% [50 µM] in [2]; 80% [50 µM] in assay [3]; 85.3% [50 µM] in [4]; 69% [50 µM] in [5]; 69.6% [50 µM] in assay [6]. Besides, the growth was 80.6% [50 µM] in assay [7]; 77.1% [50 µM] in assay [8]; 61.5% [50 µM] in assay [9]; 78.7% [50 µM] in assay [10]; 67.3% [50 µM] in [11]; 78.7% [50 µM] in [12]. For the same molecule, the growth was 5.92% [50 µM] (active) in assay [13]; 49.5% [50 µM] in assay [14]; 76.6% [50 µM] in [15]; 63.2% [50 µM] in assay [16]; 80.5% [50 µM] in [17]; 69.9% [50 µM] in assay [18]. The growth was 80.7% [50 µM] in assay [19] and 87.2% [50 µM] in assay [20].
